# Measured values reported in PubChem BioAssay (EPA / NIEHS).
# Inconclusive results are not listed. Calls of active or inactive are those of the source. The calls were made as follows, unless noted: active = hit-call score of the fitted dose curve at least 0.9, where 1 is the maximum; inactive = score below 0.9.
# Key:
# [1] = ACEA_ER_80hr: ACEA Biosciences xCELLigence Real-Time Cell Analysis on Estrogen Receptor Agonism for Proliferation (AID 2282667; active = hit-call score of the fitted dose curve at least 0.9, where 1 is the maximum); conditions: T47D proliferation, impedance (xCELLigence), 80 h
# Procedure, shortened: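 Cell-growth kinetics were measured by impedance in T47D cells treated continuously with compound (top 100 uM final, 1:4 steps, 8 points). Activity at 80 h was scored as signal gain over the DMSO baseline.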
# [2] = ATG_CRE_CIS: Attagene CIS-FACTORIAL HepG2 Assay for human cAMP Responsive Element (CRE) binding protein 3 (AID 2282926); conditions: HepG2 CRE cis-reporter, Attagene multiplexed mRNA; actives raise or lower the signal
# Procedure, shortened: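 Cells carrying cis-regulated reporter constructs respond through their own endogenous factors. After 24 h treatment, RNA is reverse-transcribed, amplified, labelled and sized by capillary electrophoresis; up- and down-regulation are both scored against vehicle.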
# [3] = biological target: CCAAT/enhancer-binding protein beta (Homo sapiens) (UniProt P17676); experiment: ATG_C_EBP_CIS: Attagene CIS-FACTORIAL HepG2 Assay for human CCAAT/Enhancer Binding Protein (C/EBP) beta (AID 2282927); conditions: HepG2 Attagene cis-factorial transcription factor reporter; actives raise or lower the signal
# Chain of CCAAT/enhancer-binding protein beta (Homo sapiens) (P17676 whole entry, looked up): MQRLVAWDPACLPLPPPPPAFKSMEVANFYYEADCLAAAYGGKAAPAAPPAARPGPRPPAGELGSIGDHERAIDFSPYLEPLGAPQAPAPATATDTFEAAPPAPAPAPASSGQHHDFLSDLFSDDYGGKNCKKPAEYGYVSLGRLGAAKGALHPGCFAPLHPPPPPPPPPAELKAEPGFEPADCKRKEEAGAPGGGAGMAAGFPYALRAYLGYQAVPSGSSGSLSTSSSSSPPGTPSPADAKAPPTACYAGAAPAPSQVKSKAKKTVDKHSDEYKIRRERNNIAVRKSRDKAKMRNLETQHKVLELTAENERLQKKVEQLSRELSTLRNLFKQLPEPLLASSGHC
# Procedure, shortened: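 Following a 24 h incubation with test chemical, transfected HepG2 cells yielded RNA whose reporter transcripts were quantified by RT-PCR and fluorescent capillary electrophoresis, with DMSO serving as baseline for bidirectional fitting.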
# [4] = ATG_CMV_CIS: Attagene CIS-FACTORIAL HepG2 Assay for human CMV (Internal Marker) (AID 2282928); conditions: HepG2 CMV promoter reporter, transcription factor profiling; actives raise or lower the signal;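 also: endpoint acts as a background internal control marker rather than a target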
# Procedure, shortened: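 Bidirectional fits against DMSO are applied to reporter mRNA, read by RT-PCR with capillary electrophoresis, from HepG2 cells exposed 24 h. The endpoint serves as an internal CMV background marker within the cis-factorial reporter panel.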
# [5] = ATG_DR4_LXR_CIS: Attagene CIS-FACTORIAL HepG2 Assay for human Liver X Receptor (LXR), DR4 submotif (AID 2282929); conditions: HepG2 Attagene DR4 cis-reporter, mRNA transcription; actives raise or lower the signal
# Procedure, shortened: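 Total RNA from 24 h-treated, MRTU-transfected HepG2 cells underwent reverse transcription, PCR, fluorescent primer extension and restriction digestion before capillary electrophoresis. Both increases and decreases in reporter signal were fitted against DMSO.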
# [6] = biological target: Aryl hydrocarbon receptor (Homo sapiens) (UniProt P35869); experiment: ATG_Ahr_CIS: Attagene CIS-FACTORIAL HepG2 Assay for human Aryl Hydrocarbon Receptor (Ahr) (AID 2282930); conditions: HepG2 AhR cis-factorial reporter transcription; actives raise or lower the signal
# Chain of Aryl hydrocarbon receptor (Homo sapiens) (P35869 whole entry, looked up): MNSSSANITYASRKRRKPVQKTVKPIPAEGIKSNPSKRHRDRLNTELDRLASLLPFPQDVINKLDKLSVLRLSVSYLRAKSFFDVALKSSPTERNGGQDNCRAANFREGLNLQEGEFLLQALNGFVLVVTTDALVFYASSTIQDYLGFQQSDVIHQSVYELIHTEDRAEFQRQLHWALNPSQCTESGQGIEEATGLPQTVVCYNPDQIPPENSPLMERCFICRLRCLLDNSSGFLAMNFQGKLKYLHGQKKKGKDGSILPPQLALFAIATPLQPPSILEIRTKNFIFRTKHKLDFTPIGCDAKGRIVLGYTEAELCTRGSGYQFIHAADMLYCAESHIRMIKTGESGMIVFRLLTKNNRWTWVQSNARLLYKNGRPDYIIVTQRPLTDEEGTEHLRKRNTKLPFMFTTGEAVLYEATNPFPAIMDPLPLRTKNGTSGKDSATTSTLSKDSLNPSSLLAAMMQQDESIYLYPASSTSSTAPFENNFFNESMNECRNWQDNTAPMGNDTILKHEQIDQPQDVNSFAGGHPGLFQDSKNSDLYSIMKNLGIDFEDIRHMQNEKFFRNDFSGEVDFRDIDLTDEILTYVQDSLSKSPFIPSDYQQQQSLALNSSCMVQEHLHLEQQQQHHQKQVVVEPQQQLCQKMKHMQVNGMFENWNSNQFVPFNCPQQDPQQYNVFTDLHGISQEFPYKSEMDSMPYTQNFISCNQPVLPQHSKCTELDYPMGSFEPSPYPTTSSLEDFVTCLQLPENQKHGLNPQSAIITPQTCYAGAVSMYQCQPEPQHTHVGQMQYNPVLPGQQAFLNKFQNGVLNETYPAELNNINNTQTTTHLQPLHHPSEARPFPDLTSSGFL
# Procedure, shortened: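 Values derive from bidirectional fitting against DMSO negative control. Underlying signal: cis-element reporter mRNA in transiently transfected HepG2, harvested 24 h post-dose and measured by RT-PCR plus capillary electrophoresis.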
# [7] = ATG_AP_1_CIS: Attagene CIS-FACTORIAL HepG2 Assay for human Activator Protein 1 (AP-1) (AID 2282931); conditions: HepG2 Attagene cis-factorial AP-1 reporter mRNA; actives raise or lower the signal
# Procedure, shortened: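 HepG2, transient cis-reporter transfection; 24 h; readout RT-PCR/CE fluorescence; DMSO baseline, gain and loss fitted.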
# [8] = ATG_AP_2_CIS: Attagene CIS-FACTORIAL HepG2 Assay for human Activator Protein 2 (AP-2) (AID 2282932); conditions: HepG2 AP-2 cis-reporter, Attagene transcription factor profiling; actives raise or lower the signal
# Procedure, shortened: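 Assay in transfected HepG2 with promoter-regulated reporters, 24 h incubation after dosing. Signal is reporter mRNA fluorescence (RT-PCR, capillary electrophoresis), analysed for both increases and decreases relative to DMSO controls.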
# [9] = ATG_BRE_CIS: Attagene CIS-FACTORIAL HepG2 Assay for human Bone Morphogenetic Protein (BMP) Response Element (BRE) (AID 2282933); conditions: HepG2 BMP response element reporter, Attagene transcription factor profiling; actives raise or lower the signal
# Procedure, shortened: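 HepG2 cells transiently transfected with multiplexed cis-element reporter units were dosed with chemical for 24 h. Reporter mRNA was measured by RT-PCR with fluorescent labelling, HpaI digestion and capillary electrophoresis; bidirectional fitting relative to DMSO.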
# [10] = biological target: Retinoic acid receptor alpha (Homo sapiens) (UniProt P10276); experiment: ATG_DR5_RAR_CIS: Attagene CIS-FACTORIAL HepG2 Assay for human Retinoic Acid Receptor Alpha (RARE), DR5 submotif (AID 2282934); conditions: HepG2 Attagene cis-factorial RARE DR5 reporter, mRNA; actives raise or lower the signal;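 as to AC50: reporter responds to endogenous RAR alpha beta and gamma in HepG2 not RARA alone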
# Chain of Retinoic acid receptor alpha (Homo sapiens) (P10276 whole entry, looked up): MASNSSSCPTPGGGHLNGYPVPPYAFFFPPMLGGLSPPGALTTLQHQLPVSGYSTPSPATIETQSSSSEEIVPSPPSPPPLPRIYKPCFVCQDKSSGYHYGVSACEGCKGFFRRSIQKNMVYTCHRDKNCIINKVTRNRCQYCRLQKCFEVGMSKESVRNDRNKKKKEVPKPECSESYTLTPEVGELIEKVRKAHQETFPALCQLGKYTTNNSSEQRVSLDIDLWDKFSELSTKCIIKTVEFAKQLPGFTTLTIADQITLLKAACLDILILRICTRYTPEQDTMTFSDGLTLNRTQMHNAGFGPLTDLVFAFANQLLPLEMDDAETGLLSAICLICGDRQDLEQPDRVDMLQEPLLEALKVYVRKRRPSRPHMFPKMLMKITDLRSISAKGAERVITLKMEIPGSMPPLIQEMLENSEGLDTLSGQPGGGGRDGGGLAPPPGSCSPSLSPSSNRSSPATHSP
# Procedure, shortened: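 Endpoint fitted in both directions relative to DMSO as negative control. It reflects DR5 cis-element reporter mRNA induction in transiently transfected HepG2 cells, measured 24 h after dosing through RT-PCR and fluorescent capillary electrophoresis.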
# [11] = biological target: Transcription factor E2F1 (Homo sapiens) (UniProt Q01094); experiment: ATG_E2F_CIS: Attagene CIS-FACTORIAL HepG2 Assay for human E2F Transcription Factor 1 (AID 2282935); conditions: HepG2 Attagene cis-reporter, E2F reporter RNA transcripts; actives raise or lower the signal
# Chain of Transcription factor E2F1 (Homo sapiens) (Q01094 whole entry, looked up): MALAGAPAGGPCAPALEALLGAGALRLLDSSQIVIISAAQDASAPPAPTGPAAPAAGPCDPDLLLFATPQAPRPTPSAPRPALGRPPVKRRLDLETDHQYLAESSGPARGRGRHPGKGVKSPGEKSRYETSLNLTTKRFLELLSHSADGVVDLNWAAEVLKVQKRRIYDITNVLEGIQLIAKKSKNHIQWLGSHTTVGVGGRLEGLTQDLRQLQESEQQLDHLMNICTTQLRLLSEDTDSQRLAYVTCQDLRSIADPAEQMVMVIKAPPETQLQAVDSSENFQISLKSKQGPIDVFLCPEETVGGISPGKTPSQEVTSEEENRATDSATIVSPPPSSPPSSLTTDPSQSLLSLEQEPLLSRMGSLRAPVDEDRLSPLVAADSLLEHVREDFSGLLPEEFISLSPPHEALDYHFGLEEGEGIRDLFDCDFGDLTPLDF
# Procedure, shortened: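 In this cis-factorial format, endogenous factor activity drives transfected reporters in HepG2; transcripts collected at 24 h are quantified by fluorescence after RT-PCR and capillary separation.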
# [12] = ATG_E_Box_CIS: Attagene CIS-FACTORIAL HepG2 Assay for human Enhancer Box (E-box) (AID 2282936); conditions: HepG2 E-box cis-reporter transcription, actives raise or lower the signal
# Procedure, shortened: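 Measured 24 h post-dosing in HepG2 cells transfected with multiple cis-regulated reporter units, signal being reporter mRNA induction detected by fluorescent RT-PCR with capillary electrophoresis; gain or loss fitted against DMSO.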
# [13] = ATG_M_61_CIS: Attagene CIS-FACTORIAL HepG2 Assay for M61 Transcription Factor (Internal Marker) (AID 2282937); conditions: HepG2 Attagene CIS-FACTORIAL M61 internal marker reporter; actives raise or lower the signal
# Procedure, shortened: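 Transfect HepG2 with MRTUs; dose 24 h; isolate RNA; reverse-transcribe with DNase I treatment; PCR-amplify, FAM-label and cut with HpaI for 2 h at 37 C; resolve by CE. Bidirectional fitting against DMSO.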
# [14] = ATG_EGR_CIS: Attagene CIS-FACTORIAL HepG2 Assay for human Early Growth Response 1 (EGR1) (AID 2282938); conditions: HepG2 Attagene CIS-FACTORIAL EGR reporter mRNA; actives raise or lower the signal
# Procedure, shortened: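 After a 24 h treatment of transiently transfected HepG2 cells, total RNA was reverse-transcribed and reporter sequences PCR-amplified, labelled and run on capillary electrophoresis. Reporters sit under cis-regulatory promoters sensing endogenous factors.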
# [15] = ATG_M_19_CIS: Attagene CIS-FACTORIAL HepG2 Assay for M19 Transcription Factor (Internal Marker) (AID 2282939); conditions: HepG2 Attagene CIS-FACTORIAL M19 internal marker reporter; actives raise or lower the signal
# Procedure, shortened: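 HepG2 cells transiently transfected with cis-regulated multiple reporter transcription units were dosed for 24 h; reporter mRNA was quantified by RT-PCR, 6-FAM primer-extension labelling, HpaI digestion and capillary electrophoresis, with bidirectional fitting against DMSO baseline.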
# [16] = ATG_ERE_CIS: Attagene CIS-FACTORIAL HepG2 Assay for Estrogen Response Element (ERE) (AID 2282940); conditions: HepG2 ERE cis-reporter, Attagene RNA transcript; actives raise or lower the signal
# Procedure, shortened: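 HepG2 cells transiently transfected with cis-promoter-driven multiplexed reporter transcription units report endogenous TF activity. After 24 h compound exposure, reporter mRNA is quantified by RT-PCR with capillary electrophoresis fluorescence; bidirectional fitting versus DMSO baseline.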
# [17] = ATG_Ets_CIS: Attagene CIS-FACTORIAL HepG2 Assay for human Erythroblast Transformation Specific (ETS) (AID 2282941); conditions: HepG2 ETS cis-reporter transcription, actives raise or lower the signal
# Procedure, shortened: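 Endogenous transcription factor activity read as reporter mRNA via RT-PCR and capillary electrophoresis, with gain or loss fitted bidirectionally against DMSO. Human HepG2 liver cells, transiently transfected CIS reporter constructs, 24 h exposure.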
# [18] = biological target: Hepatocyte nuclear factor 3-beta (Homo sapiens) (UniProt Q9Y261); experiment: ATG_FoxA2_CIS: Attagene CIS-FACTORIAL HepG2 Assay for human Forkhead box A2 (FOXA2) (AID 2282942); conditions: HepG2 cis-reporter transcription factor activity, 24 h; actives raise or lower the signal
# Chain of Hepatocyte nuclear factor 3-beta (Homo sapiens) (Q9Y261 whole entry, looked up): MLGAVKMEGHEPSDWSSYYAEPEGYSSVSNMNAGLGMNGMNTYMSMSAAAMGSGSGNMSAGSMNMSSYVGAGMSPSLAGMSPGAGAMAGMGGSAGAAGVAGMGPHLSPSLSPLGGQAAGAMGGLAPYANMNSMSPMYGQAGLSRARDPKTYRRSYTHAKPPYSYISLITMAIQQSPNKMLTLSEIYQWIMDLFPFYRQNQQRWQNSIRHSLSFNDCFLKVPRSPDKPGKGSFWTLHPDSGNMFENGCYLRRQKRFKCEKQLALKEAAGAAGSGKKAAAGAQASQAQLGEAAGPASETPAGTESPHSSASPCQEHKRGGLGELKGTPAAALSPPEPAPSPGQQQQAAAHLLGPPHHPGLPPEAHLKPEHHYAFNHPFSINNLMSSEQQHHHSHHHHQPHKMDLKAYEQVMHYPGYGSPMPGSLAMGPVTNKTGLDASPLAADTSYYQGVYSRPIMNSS
# Procedure, shortened: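 24 h dosing of HepG2 bearing cis-reporter constructs; mRNA readout by RT-PCR/CE fluorescence; bidirectional fit, DMSO baseline.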
# [19] = ATG_GATA_CIS: Attagene CIS-FACTORIAL HepG2 Assay for human GATA Binding Protein (AID 2282944); conditions: HepG2 GATA cis-element reporter, Attagene multiplex mRNA; actives raise or lower the signal
# Procedure, shortened: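 HepG2 cells transiently transfected with multiplexed cis-element reporter units reflecting endogenous transcription factor activity; reporter mRNA measured after 24 h dosing by RT-PCR, 6-FAM labeling, HpaI digestion and capillary electrophoresis. Bidirectional fitting versus DMSO baseline.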
# [20] = ATG_FoxO_CIS: Attagene CIS-FACTORIAL HepG2 Assay for human Forkhead box O (FoxO) (AID 2282943); conditions: HepG2 Attagene cis-reporter, FoxO element, mRNA; actives raise or lower the signal
# Procedure, shortened: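 Values reflect reporter mRNA induction or loss in HepG2 cells 24 h post-dosing, fitted bidirectionally with DMSO as negative control and baseline. Detection used RT-PCR and fluorescence capillary electrophoresis.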
smiles,measurement,setting,value
O=C(OCc1ccccc1)c1ccc(O)cc1,AC50,[1],10.5 µM (active)
same,outcome,[2],inactive
same,outcome,[3],inactive
same,outcome,[4],inactive
same,outcome,[5],inactive
same,outcome,[6],inactive
same,outcome,[7],inactive
same,outcome,[8],inactive
same,AC50,[9],123 µM (active)
same,outcome,[10],inactive
same,outcome,[11],inactive
same,AC50,[12],171 µM (active)
same,outcome,[13],inactive
same,AC50,[14],93.4 µM (active)
same,outcome,[15],inactive
same,AC50,[16],8.77 µM (active)
same,outcome,[17],inactive
same,outcome,[18],inactive
same,outcome,[19],inactive
CC(C)(CO)C(O)C(=O)NCCCO (configuration not stated),outcome,[1],inactive
same,outcome,[2],inactive
same,outcome,[3],inactive
same,outcome,[4],inactive
same,outcome,[5],inactive
same,outcome,[6],inactive
same,outcome,[7],inactive
same,outcome,[8],inactive
same,outcome,[9],inactive
same,outcome,[10],inactive
same,outcome,[11],inactive
same,outcome,[12],inactive
same,outcome,[13],inactive
same,outcome,[14],inactive
same,outcome,[15],inactive
same,outcome,[16],inactive
same,outcome,[17],inactive
same,outcome,[18],inactive
same,outcome,[19],inactive
C=CC(=O)OCCCCCCCCCC,outcome,[1],inactive
same,outcome,[2],inactive
same,outcome,[3],inactive
same,outcome,[4],inactive
same,outcome,[5],inactive
same,outcome,[6],inactive
same,outcome,[7],inactive
same,outcome,[8],inactive
same,outcome,[9],inactive
same,AC50,[10],46 µM (active)
same,outcome,[11],inactive
same,outcome,[12],inactive
same,outcome,[14],inactive
same,outcome,[15],inactive
same,outcome,[16],inactive
same,outcome,[17],inactive
same,outcome,[18],inactive
same,outcome,[20],inactive
same,outcome,[19],inactive
Oc1ccc(/C=C/c2cc(O)cc(O)c2)cc1,outcome,[1],inactive
same,outcome,[2],inactive
same,outcome,[3],inactive
same,AC50,[4],22.7 µM (active)
same,AC50,[5],100 µM (active)
same,outcome,[6],inactive
same,outcome,[7],inactive
same,outcome,[8],inactive
same,outcome,[9],inactive
same,outcome,[10],inactive
same,outcome,[11],inactive
same,outcome,[12],inactive
same,outcome,[13],inactive
same,outcome,[14],inactive
same,outcome,[15],inactive
same,AC50,[16],6.81 µM (active)
same,outcome,[18],inactive
same,outcome,[20],inactive
same,outcome,[19],inactive
CC(C)=NNC(N)=S,outcome,[1],inactive
same,outcome,[2],inactive
same,outcome,[3],inactive
same,outcome,[4],inactive
same,outcome,[5],inactive
same,outcome,[6],inactive
same,outcome,[7],inactive
same,outcome,[8],inactive
same,outcome,[9],inactive
same,outcome,[10],inactive
same,outcome,[11],inactive
same,outcome,[12],inactive
same,outcome,[13],inactive
same,outcome,[14],inactive
same,outcome,[15],inactive
same,outcome,[16],inactive
same,outcome,[17],inactive
same,outcome,[18],inactive
same,outcome,[19],inactive
CC1(C)C(=O)N(CO)C(=O)N1CO,outcome,[1],inactive
same,outcome,[2],inactive
same,outcome,[3],inactive
same,outcome,[4],inactive
same,outcome,[5],inactive
same,outcome,[6],inactive
same,outcome,[7],inactive
same,outcome,[8],inactive
same,outcome,[9],inactive
same,outcome,[10],inactive
same,outcome,[11],inactive
same,outcome,[13],inactive
same,outcome,[14],inactive
same,outcome,[15],inactive
same,outcome,[16],inactive
same,outcome,[17],inactive
same,outcome,[18],inactive
same,outcome,[20],inactive
same,outcome,[19],inactive
CCOC(=O)CC(=O)c1ccccc1,outcome,[1],inactive
same,outcome,[2],inactive
same,outcome,[3],inactive
same,outcome,[4],inactive
same,outcome,[5],inactive
same,outcome,[6],inactive
same,outcome,[7],inactive
same,outcome,[8],inactive
same,outcome,[9],inactive
same,outcome,[10],inactive
same,outcome,[11],inactive
same,outcome,[12],inactive
same,outcome,[14],inactive
same,outcome,[15],inactive
same,outcome,[16],inactive
same,outcome,[17],inactive
same,outcome,[18],inactive
same,outcome,[19],inactive
